Assay [1] deals with Transcription factor E2F1 (Homo sapiens) (UniProt Q01094). Put plainly: ATG_E2F_CIS: Attagene CIS-FACTORIAL HepG2 Assay for human E2F Transcription Factor 1 (AID 2282935). The conditions noted are these: HepG2 Attagene cis-reporter, E2F reporter RNA transcripts; actives raise or lower the signal. The method in brief: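 Fluorescent RT-PCR products, digested with HpaI for 2 h at 37 C, are separated by capillary electrophoresis. Source RNA comes from transfected HepG2 cultures treated for 24 h.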
Transcription factor E2F1 (Homo sapiens), sequence (Q01094 whole entry, looked up): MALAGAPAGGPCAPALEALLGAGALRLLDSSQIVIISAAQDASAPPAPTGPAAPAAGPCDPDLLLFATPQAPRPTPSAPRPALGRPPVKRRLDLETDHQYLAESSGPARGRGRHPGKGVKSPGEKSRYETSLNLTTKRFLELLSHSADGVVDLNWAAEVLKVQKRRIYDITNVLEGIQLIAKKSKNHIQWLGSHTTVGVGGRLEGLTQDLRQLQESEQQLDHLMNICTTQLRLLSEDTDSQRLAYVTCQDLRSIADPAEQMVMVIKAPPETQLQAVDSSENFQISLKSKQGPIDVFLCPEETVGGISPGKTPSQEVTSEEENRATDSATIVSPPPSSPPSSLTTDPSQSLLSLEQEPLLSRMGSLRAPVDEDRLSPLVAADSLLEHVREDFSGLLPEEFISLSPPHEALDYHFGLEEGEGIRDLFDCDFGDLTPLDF

Assay [2] in a line: ATG_M_61_CIS: Attagene CIS-FACTORIAL HepG2 Assay for M61 Transcription Factor (Internal Marker) (AID 2282937). The conditions noted are these: HepG2 Attagene CIS-FACTORIAL M61 internal marker reporter; actives raise or lower the signal. The method in brief: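 Using transiently transfected HepG2 liver cells, reporter transcript levels were assessed 24 h post-dosing by RT-PCR and capillary electrophoresis. Changes in either direction were fitted relative to DMSO controls.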

Assay [3] in a line: ATG_EGR_CIS: Attagene CIS-FACTORIAL HepG2 Assay for human Early Growth Response 1 (EGR1) (AID 2282938). The note with it: HepG2 Attagene CIS-FACTORIAL EGR reporter mRNA; actives raise or lower the signal. The method in brief:
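Fluorescent capillary-electrophoresis signal of reporter cDNA fragments serves as read-out. HepG2 cells bear transiently transfected cis-promoter reporter units and are exposed 24 h; gain- or loss-of-signal is fitted against DMSO.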

The nature of assay [4]: ATG_M_19_CIS: Attagene CIS-FACTORIAL HepG2 Assay for M19 Transcription Factor (Internal Marker) (AID 2282939). The conditions noted are these: HepG2 Attagene CIS-FACTORIAL M19 internal marker reporter; actives raise or lower the signal. The method in brief: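 HepG2 cells transiently transfected with cis-regulated multiple reporter transcription units were dosed for 24 h; reporter mRNA was quantified by RT-PCR, 6-FAM primer-extension labelling, HpaI digestion and capillary electrophoresis, with bidirectional fitting against DMSO baseline.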

Assay [5] is described as follows: ATG_ERE_CIS: Attagene CIS-FACTORIAL HepG2 Assay for Estrogen Response Element (ERE) (AID 2282940). The note with it: HepG2 ERE cis-reporter, Attagene RNA transcript; actives raise or lower the signal. The method in brief: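 HepG2 cells transiently transfected with cis-promoter-driven multiplexed reporter transcription units report endogenous TF activity. After 24 h compound exposure, reporter mRNA is quantified by RT-PCR with capillary electrophoresis fluorescence; bidirectional fitting versus DMSO baseline.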

Assay [6] in a line: ATG_Ets_CIS: Attagene CIS-FACTORIAL HepG2 Assay for human Erythroblast Transformation Specific (ETS) (AID 2282941). The note with it: HepG2 ETS cis-reporter transcription, actives raise or lower the signal. The method in brief: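 Bidirectional fit versus DMSO of reporter mRNA signal, detected by RT-PCR and capillary electrophoresis in HepG2 cells transiently transfected with cis-element reporters and dosed 24 h.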

Assay [7] in a line: ATG_FoxO_CIS: Attagene CIS-FACTORIAL HepG2 Assay for human Forkhead box O (FoxO) (AID 2282943). The conditions noted are these: HepG2 Attagene cis-reporter, FoxO element, mRNA; actives raise or lower the signal. The method in brief:
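Endogenous transcription factor activity read from multiplexed cis-promoter reporter transcripts in transiently transfected HepG2, 24 h after dosing. Reporter RNA measured via RT-PCR plus capillary electrophoresis of FAM-labeled products; gain or loss relative to DMSO.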

Assay [8] is described as follows: ATG_GATA_CIS: Attagene CIS-FACTORIAL HepG2 Assay for human GATA Binding Protein (AID 2282944). The conditions noted are these: HepG2 GATA cis-element reporter, Attagene multiplex mRNA; actives raise or lower the signal. The method in brief:
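HepG2 cells transiently transfected with multiplexed cis-element reporter units reflecting endogenous transcription factor activity; reporter mRNA measured after 24 h dosing by RT-PCR, 6-FAM labeling, HpaI digestion and capillary electrophoresis. Bidirectional fitting versus DMSO baseline.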

In assay [9] the target is Hepatocyte nuclear factor 3-beta (Homo sapiens) (UniProt Q9Y261). Put plainly: ATG_FoxA2_CIS: Attagene CIS-FACTORIAL HepG2 Assay for human Forkhead box A2 (FOXA2) (AID 2282942). The note with it: HepG2 cis-reporter transcription factor activity, 24 h; actives raise or lower the signal. The method in brief:
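Fluorescence signal of reporter cDNA fragments, separated by capillary electrophoresis, reflects endogenous transcription factor activity in transfected HepG2 after 24 h. Both increases and decreases fitted against DMSO.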

Active and inactive are the calls of the source. The calls were made as follows: active = hit-call score of the fitted dose curve at least 0.9, where 1 is the maximum; inactive = score below 0.9.

By AC50 is commonly meant the midpoint of the concentration-response curve, whichever way the signal moves.

Hepatocyte nuclear factor 3-beta (Homo sapiens), sequence (Q9Y261 whole entry, looked up, the tested form may be a part): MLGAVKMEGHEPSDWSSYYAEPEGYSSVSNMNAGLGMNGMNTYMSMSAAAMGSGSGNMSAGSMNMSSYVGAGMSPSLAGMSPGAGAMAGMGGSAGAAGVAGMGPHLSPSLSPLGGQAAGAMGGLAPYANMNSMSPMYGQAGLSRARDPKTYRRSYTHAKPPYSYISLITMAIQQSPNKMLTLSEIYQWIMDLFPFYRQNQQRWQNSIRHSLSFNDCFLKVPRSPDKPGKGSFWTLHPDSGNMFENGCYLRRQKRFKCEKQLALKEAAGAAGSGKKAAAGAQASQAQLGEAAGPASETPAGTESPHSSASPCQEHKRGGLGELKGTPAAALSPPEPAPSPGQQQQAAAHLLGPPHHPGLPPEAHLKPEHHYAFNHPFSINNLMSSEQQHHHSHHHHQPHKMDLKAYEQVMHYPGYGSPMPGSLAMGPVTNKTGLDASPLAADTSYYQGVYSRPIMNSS

As for `COc1ccc(OC)cc1`, the call in [1], in assay [2], in assay [3], in assay [4], in assay [5] and in assay [6] was inactive. Moreover, the molecule was classed as inactive in assay [7] and in assay [8].

Take `CC(O)CNCC(C)O` (stereo not drawn): the molecule was called inactive in [1], in [2], in assay [3], in assay [5], in assay [6] and in [9]. The result in assay [7] and in assay [8] was inactive.

For the molecule `CC1(C)CC(=O)CC(C)(C)N1`, the outcome in assay [1], in assay [2], in assay [3], in [4], in assay [5] and in assay [6] was inactive. In assay [7], the molecule was classed as inactive.

Take `CCCCCCCCCO`: the outcome in assay [1], in assay [2], in assay [3], in [4], in assay [5] and in assay [6] was inactive. Moreover, the molecule was classed as inactive in [7] and in assay [8].

With `Nc1ccc(N)c([N+](=O)[O-])c1`, the molecule was classed as inactive in assay [1], in assay [2], in assay [3], in [4], in assay [6] and in assay [9]. The result in assay [7] and in [8] was inactive. For the same molecule, the concentration at half-maximal activity (AC50) in assay [5] was 41.6 µM (active) [middle of 5 runs].

Turning to `CC(=O)C1C(=O)C=C(C)OC1=O` (stereo not drawn), the outcome in assay [1], in assay [2], in [3], in assay [5], in assay [6] and in [9] was inactive. Further, the molecule was classed as inactive in assay [7] and in assay [8].

As for `CC(=N[Si](C)(C)C)O[Si](C)(C)C`, the outcome in assay [1], in [2], in assay [3], in [5], in assay [6] and in assay [9] was inactive. Moreover, the outcome in assay [7] and in [8] was inactive.

With `O=C(O)CS`, the outcome in [1], in assay [2], in [3], in assay [4], in assay [5] and in [6] was inactive. The outcome in assay [7] was inactive.

In the case of `CN(C)CCC=C1c2ccccc2CCc2ccccc21`, the outcome in [1], in assay [4], in assay [5], in assay [6], in assay [9] and in [7] was inactive. In assay [8], the molecule was called inactive. For the same molecule, the half-maximal activity concentration (AC50) in [3] was 41 µM (active).

With `CCCCCCCCCCCCS`, the molecule was called inactive in assay [1], in assay [2], in assay [3], in assay [5], in [6] and in assay [9]. Besides, the outcome in [7] and in [8] was inactive.

With `CC(C)Cc1ccc(C(C)C(=O)O)cc1` (stereo not drawn), the molecule was called inactive in assay [1], in assay [2], in [3], in assay [4], in [6] and in assay [7]. For the same molecule, the outcome in assay [8] was inactive. In addition, in assay [5], the AC50 was 10.6 µM (active).

With `OC[C@@H](O)[C@H](O)[C@@H](O)[C@@H](O)CO`, the molecule was called inactive in [1], in assay [2], in [3], in assay [4], in [6] and in assay [7]. Besides, in assay [8], the molecule was classed as inactive. The AC50 in assay [5] is 30.1 µM (active).

In the case of `C=CCOC(=O)/C=C\C(=O)OCC=C`, the call in assay [1], in assay [2], in [5] and in assay [9] was inactive. The AC50 in assay [3] was 34.3 µM (active); in assay [6] it was 13.2 µM (active); in assay [7], 101 µM (active).

With `COC(=O)C(C)Oc1ccc(Oc2ncc(C(F)(F)F)cc2Cl)cc1` (stereo not drawn), the outcome in [1], in assay [2], in assay [4], in assay [5], in assay [6] and in [7] was inactive. Further, in [8], the molecule was called inactive. Besides, the concentration at half-maximal activity (AC50) in assay [3] was 76.1 µM (active).

On to `COc1cc(OC)c2ccc(=O)oc2c1`, for which the molecule was classed as inactive in assay [1], in [2], in assay [3], in assay [4], in assay [5] and in assay [6]. Besides, the outcome in assay [7] and in assay [8] was inactive.

As to `C=C1CC[C@H]2O[C@]2(C)CC[C@@H]2[C@@H]1CC2(C)C`, the result in [1], in assay [2], in [3], in assay [4], in [5] and in [6] was inactive. Moreover, the outcome in [9], in assay [7] and in assay [8] was inactive.

Turning to `CC=CC(=O)C1=C(C)C=CCC1(C)C`, the outcome in [1], in assay [3], in [4], in [5], in assay [6] and in assay [9] was inactive. Also, the result in [7] and in [8] was inactive.

`CCC(C)(C)C1CCC(OC)CC1` (stereo not drawn): the molecule was classed as inactive in [1], in [3], in assay [4], in assay [5], in [6] and in assay [9]. Also, the outcome in assay [7] and in assay [8] was inactive.

For `O=C1CCCCCCCCCCCC(=O)OCCO1`, the result in assay [1], in assay [2], in [3], in assay [4], in assay [5] and in [6] was inactive. The result in assay [9], in assay [7] and in assay [8] was inactive.

Consider `CCCCCCCCOS(=O)(=O)O`, for which the molecule was called inactive in assay [1], in assay [2], in assay [3], in assay [6], in [9] and in [7]. In assay [8], the molecule was classed as inactive. The concentration at half-maximal activity (AC50) in assay [5] was 135 µM (active).

On to `CC(O)CN` (stereo not drawn), for which the outcome in [1], in [2], in assay [3], in assay [4], in assay [5] and in [6] was inactive. Besides, the molecule was called inactive in [9], in assay [7] and in [8].

On to `CC/C=C\C#N`, for which the molecule was classed as inactive in assay [1], in assay [2], in [3], in assay [4], in assay [5] and in assay [6]. The call in assay [9], in [7] and in assay [8] was inactive.

Regarding `CCCC1CCOC(C)S1` (stereo not drawn), the result in assay [1], in [2], in [3], in assay [5], in assay [6] and in assay [9] was inactive. The outcome in [7] and in assay [8] was inactive.

With `CCC(C)(CCCC(C)C)OC(C)=O` (stereo not drawn), the result in [1], in [3], in assay [4], in [5], in [6] and in assay [9] was inactive. Further, the outcome in assay [7] and in [8] was inactive.

For the molecule `S=c1[nH][nH]c(=S)s1`, the outcome in assay [1], in assay [2], in assay [3], in assay [4], in [5] and in [6] was inactive. The outcome in assay [9], in assay [7] and in assay [8] was inactive.

Regarding `C=CCCCCCCCCC(=O)OCC`, the result in assay [1], in assay [2], in [3], in assay [4], in [5] and in assay [6] was inactive. The molecule was called inactive in [9], in assay [7] and in [8].

In the case of `Brc1cc(Br)cc(Br)c1`, the molecule was classed as inactive in assay [1], in assay [2], in assay [3], in [4], in assay [5] and in [6]. Further, the result in assay [9], in [7] and in assay [8] was inactive.

With `O=c1cc(-c2ccc(O)cc2)oc2cc(O)cc(O)c12`, the outcome in assay [1], in assay [2], in [4] and in assay [7] was inactive. Also, the half-maximal activity concentration (AC50) in assay [3] was 10.1 µM (active); in assay [5], 1.18 µM (active); in [6], 17.5 µM (active).

`C=C(C)CCCC(C)CCO` (stereo not drawn): the molecule was called inactive in assay [1], in assay [2], in assay [3], in assay [4], in assay [5] and in assay [6]. Also, the molecule was called inactive in [9], in assay [7] and in assay [8].

`CC(C)Cc1ccccc1`: the molecule was classed as inactive in assay [1], in assay [3], in [5], in assay [6], in [9] and in assay [7]. In addition, the molecule was classed as inactive in assay [8].

As for `CCC(CC)CO`, the molecule was classed as inactive in assay [1], in assay [2], in [3], in assay [4], in assay [5] and in assay [6]. Further, the molecule was classed as inactive in assay [9], in assay [7] and in assay [8].

As to `CCCCCCCCCOS(=O)(=O)O`, the result in [1], in assay [2], in assay [3], in [4], in assay [6] and in assay [7] was inactive. Moreover, the molecule was called inactive in assay [8]. Moreover, in assay [5], the AC50 is 5.14 µM (active).

In the case of `CC(=O)c1ccc2ccccc2c1`, the call in assay [1], in assay [2], in [3], in assay [4], in assay [5] and in [6] was inactive. For the same molecule, the molecule was called inactive in assay [7] and in [8].

`C=CC(C)CCCC(C)(C)O` (stereo not drawn): the outcome in assay [1], in [2], in assay [3], in assay [4], in assay [5] and in assay [6] was inactive. Also, the outcome in [9], in assay [7] and in assay [8] was inactive.

The values above are taken from PubChem BioAssay (EPA / NIEHS).
